Test results: PubChem BioAssay (NCI)
This is part of a sample that, as a whole, favours compounds with a hit. Of some 79,000 tested, about 15% had one in any assay. Active and inactive are the calls of the source. Rule as the data show it: active = growth inhibition above about 70%; inactive = the rest.

What was measured:
[1] = NCI Yeast Anticancer Drug Screen. Data for the rad52 strain (AID 147);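 also: 0% = growth of vehicle-treated control cultures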; conditions: S. cerevisiae rad52 mutant growth inhibition, stronger effect = higher value
Outline: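 Genetically altered yeast (DNA damage repair defect) treated with compound; inhibition calculated relative to vehicle.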

[2] = NCI Yeast Anticancer Drug Screen. Data for the wt1 strain (AID 149);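 also: 0% = growth of vehicle-treated wt1 cultures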; conditions: S. cerevisiae wt1 strain (SPY 50644) growth inhibition, stronger effect = higher value
Outline: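 Using yeast strain wt1, compound-induced growth inhibition was determined against vehicle-treated cultures.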

[3] = NCI Yeast Anticancer Drug Screen. Data for the rad50EPP+ strain (AID 151);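 also: 0% = growth of vehicle-treated control cultures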; conditions: S. cerevisiae rad50 mutant strain, stronger effect = higher value
Outline: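 Strain rad50EPP+; compound exposure; % growth inhibition vs vehicle.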

[4] = NCI Yeast Anticancer Drug Screen. Data for the mgt1 strain (AID 153); conditions: S. cerevisiae mgt1 mutant growth inhibition, stronger effect = higher value
Outline: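 Read-out: yeast growth inhibition vs vehicle control. Strain mgt1, drawn from a panel altered in DNA damage repair or cell cycle control.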

[5] = NCI Yeast Anticancer Drug Screen. Data for the rad50 strain (AID 155);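 also: 0% = growth of vehicle-only cultures of the same strain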; conditions: S. cerevisiae rad50 strain growth inhibition, stronger effect = higher value
Outline: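 Relative growth inhibition (compound vs vehicle) was measured in yeast with a defined repair-gene alteration.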

[6] = NCI Yeast Anticancer Drug Screen. Data for the mec2-1 strain (AID 157); conditions: S. cerevisiae mec2-1 strain, stronger effect = higher value
Outline: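 Cells of the genetically defined mec2-1 yeast strain are incubated with test compound. Inhibition of growth is calculated against vehicle-treated controls.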

[7] = NCI Yeast Anticancer Drug Screen. Data for the rad14 strain (AID 159);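 also: 0% = growth of vehicle-treated control cultures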; conditions: S. cerevisiae rad14 strain growth inhibition, stronger effect = higher value
Outline: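 Screen for anticancer potential: a yeast strain altered in DNA damage repair is grown with compound, and reduced growth is quantified against vehicle controls.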

[8] = NCI Yeast Anticancer Drug Screen. Data for the sgs1 mgt1 strain (AID 161);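 also: 0% = growth of cultures given vehicle only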; conditions: S. cerevisiae sgs1 mgt1 strain, stronger effect = higher value
Outline: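 Inhibition of yeast growth, normalised to vehicle-treated controls, is reported for a strain bearing genetic alterations in DNA damage repair.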

[9] = NCI Yeast Anticancer Drug Screen. Data for the CLN2oe strain (AID 163);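 also: 0% = growth of vehicle-only control cultures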; conditions: S. cerevisiae CLN2oe strain, stronger effect = higher value
Outline: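 Strain altered in cell-cycle control, incubated with compound; growth compared to solvent-treated controls.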

[10] = NCI Yeast Anticancer Drug Screen. Data for the cln2 rad14 strain (AID 165);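 also: 0% = growth equal to vehicle treated cultures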; conditions: S. cerevisiae cln2 rad14 strain, stronger effect = higher value
Outline: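 The screen exposed genetically defined yeast (cln2 rad14) to test compounds and scored growth inhibition relative to vehicle-treated controls.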

[11] = NCI Yeast Anticancer Drug Screen. Data for the bub3 strain (AID 167); conditions: S. cerevisiae bub3 mutant strain, stronger effect = higher value
Outline: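 Screening used yeast with an engineered genetic alteration affecting cell cycle control. Compound-exposed cultures were compared with vehicle cultures, and reduced growth was taken as inhibition.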

[12] = NCI Yeast Anticancer Drug Screen. Data for the wt2 strain (AID 169);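 also: 0% = growth of vehicle-treated yeast cultures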; conditions: S. cerevisiae wt2 strain growth inhibition, stronger effect = higher value
Outline: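 Steps: yeast strain treated with compound; growth recorded; inhibition calculated relative to cultures given vehicle alone.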

[13] = NCI Yeast Anticancer Drug Screen. Data for the mlh1 strain (AID 171);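 also: 0% = growth of vehicle-treated control cultures of the same strain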; conditions: S. cerevisiae mlh1 strain growth inhibition, stronger effect = higher value
Outline: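 Yeast screen: mutant strain plus compound, growth scored against vehicle control wells.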

[14] = NCI Yeast Anticancer Drug Screen. Data for the sgs1 strain (AID 173);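 also: 0% = growth of vehicle-only control cultures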; conditions: S. cerevisiae sgs1 mutant, stronger effect = higher value
Outline: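 Inhibition of yeast growth served as the measure. The mutant strain was treated with each compound, and growth was normalised to cultures receiving vehicle alone.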

[15] = NCI Yeast Anticancer Drug Screen. Data for the mlh1 rad18 strain (AID 175); conditions: S. cerevisiae mlh1 rad18 strain growth inhibition, stronger effect = higher value
Outline: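 Compound-treated yeast growth, normalised to vehicle controls. Strain bears defined DNA repair mutations.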

[16] = NCI Yeast Anticancer Drug Screen. Data for the rad18 strain (AID 177); conditions: S. cerevisiae rad18 mutant growth inhibition, stronger effect = higher value
Outline: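 Inhibition values reflect reduced yeast growth compared with vehicle-treated controls, using a strain engineered with a DNA damage repair defect.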

[17] = at 5.0 µM (retest, dose inferred, filed as 0.5)
[18] = at 50.0 µM (retest, dose inferred, filed as 5.0)

Measured: growth inhibition

Cc1cc(O)c2c(c1O)C(=O)C13C(=C2O)C(=O)C2C(O)C1C1C(O)C3C(=O)C3=C(O)c4c(O)cc(C)c(O)c4C(=O)C321 (stereo unspecified)
active: [1]; at 33.0 µM 89% | [1]; at 100.0 µM 90% | [2]; at 33.0 µM 80% | [2]; at 100.0 µM 85% | [4]; at 33.0 µM 86% | [4]; at 100.0 µM 82% | [5]; at 33.0 µM 79% | [5]; [18] 84% | [5]; at 50.0 µM 77.3% | [5]; at 100.0 µM 80% | [6]; [17] 75% | [6]; at 11.0 µM 76% | [6]; at 33.0 µM 86% | [6]; [18] 93% | [6]; at 50.0 µM 85.3% | [6]; at 100.0 µM 83% | [7]; at 33.0 µM 77% | [7]; at 100.0 µM 80% | [8]; [18] 86% | [8]; at 50.0 µM 79.2% | [9]; at 11.0 µM 84% | [9]; at 33.0 µM 91% | [9]; at 100.0 µM 83% | [10]; [18] 91% | [11]; at 33.0 µM 82% | [11]; [18] 87% | [11]; at 50.0 µM 77% | [11]; at 100.0 µM 84% | [12]; at 33.0 µM 87% | [12]; at 100.0 µM 85% | [13]; at 33.0 µM 79% | [13]; at 100.0 µM 83% | [14]; at 33.0 µM 80% | [14]; at 100.0 µM 80% | [15]; [18] 86% | [16]; at 33.0 µM 73% | [16]; at 100.0 µM 84%
inactive: [1]; at 1.2 µM 28% | [1]; at 3.7 µM 39% | [1]; at 11.0 µM 58% | [2]; at 1.2 µM -7% | [2]; at 3.7 µM 2% | [2]; at 11.0 µM 38% | [3]; at 1.2 µM 4% | [3]; at 3.7 µM 3% | [3]; at 11.0 µM -4% | [3]; at 33.0 µM 1% | [3]; at 100.0 µM -38% | [4]; at 1.2 µM 5% | [4]; at 3.7 µM 26% | [4]; at 11.0 µM 61% | [5]; at 1.2 µM 29% | [5]; at 3.7 µM 37% | [5]; [17] 12% | [5]; at 11.0 µM 51% | [6]; at 1.2 µM 19% | [6]; at 3.7 µM 34% | [7]; at 1.2 µM -6% | [7]; at 3.7 µM 9% | [7]; at 11.0 µM 52% | [8]; [17] 37% | [9]; at 1.2 µM 18% | [9]; at 3.7 µM 17% | [10]; [17] 28% | [10]; at 50.0 µM 29.8% | [11]; at 1.2 µM -5% | [11]; at 3.7 µM 4% | [11]; [17] 59% | [11]; at 11.0 µM 27% | [12]; at 1.2 µM 12% | [12]; at 3.7 µM 26% | [12]; at 11.0 µM 52% | [13]; at 1.2 µM 18% | [13]; at 3.7 µM 15% | [13]; at 11.0 µM 43% | [14]; at 1.2 µM 29% | [14]; at 3.7 µM 31% | [14]; at 11.0 µM 54% | [15]; [17] 58% | [15]; at 50.0 µM 63.4% | [16]; at 1.2 µM -3% | [16]; at 3.7 µM -4% | [16]; at 11.0 µM 15%

COc1ccc2oc(-c3ccc(Cl)cc3)c(N3CCN(C)CC3)c2c1
active: [1]; at 11.0 µM 91% | [1]; at 33.0 µM 98% | [1]; at 100.0 µM 99% | [2]; at 33.0 µM 99% | [2]; at 100.0 µM 99% | [3]; at 33.0 µM 99% | [3]; at 100.0 µM 99% | [4]; at 11.0 µM 99% | [4]; at 33.0 µM 100% | [4]; at 100.0 µM 99% | [5]; [17] 79% | [5]; at 11.0 µM 94% | [5]; at 33.0 µM 99% | [5]; [18] 99% | [5]; at 100.0 µM 99% | [6]; at 11.0 µM 87% | [6]; at 33.0 µM 98% | [6]; [18] 100% | [6]; at 100.0 µM 99% | [7]; at 11.0 µM 99% | [7]; at 33.0 µM 99% | [7]; at 100.0 µM 99% | [8]; [18] 100% | [9]; at 11.0 µM 98% | [9]; at 33.0 µM 99% | [9]; at 100.0 µM 98% | [10]; [18] 98% | [10]; at 50.0 µM 99.5% | [11]; at 11.0 µM 98% | [11]; at 33.0 µM 99% | [11]; [18] 99% | [11]; at 100.0 µM 99% | [12]; at 11.0 µM 97% | [12]; at 33.0 µM 99% | [12]; at 100.0 µM 99% | [13]; at 11.0 µM 90% | [13]; at 33.0 µM 99% | [13]; at 100.0 µM 99% | [14]; at 11.0 µM 96% | [14]; at 33.0 µM 99% | [14]; at 100.0 µM 99% | [15]; [18] 99% | [16]; at 11.0 µM 91% | [16]; at 33.0 µM 99% | [16]; at 100.0 µM 99%
inactive: [1]; at 1.2 µM -1% | [1]; at 3.7 µM 0% | [2]; at 1.2 µM -1% | [2]; at 3.7 µM -3% | [2]; at 11.0 µM 30% | [3]; at 1.2 µM -1% | [3]; at 3.7 µM -4% | [3]; at 11.0 µM 28% | [4]; at 1.2 µM -2% | [4]; at 3.7 µM -1% | [5]; at 1.2 µM -3% | [5]; at 3.7 µM 0% | [5]; at 50.0 µM 56.3% | [6]; at 1.2 µM -3% | [6]; at 3.7 µM -3% | [6]; [17] 9% | [6]; at 50.0 µM 54.7% | [7]; at 1.2 µM 0% | [7]; at 3.7 µM 13% | [8]; [17] 23% | [8]; at 50.0 µM 58.5% | [9]; at 1.2 µM -6% | [9]; at 3.7 µM -5% | [10]; [17] 17% | [11]; at 1.2 µM -3% | [11]; at 3.7 µM -6% | [11]; [17] 17% | [11]; at 50.0 µM 62.1% | [12]; at 1.2 µM 0% | [12]; at 3.7 µM -3% | [13]; at 1.2 µM -2% | [13]; at 3.7 µM 0% | [14]; at 1.2 µM -1% | [14]; at 3.7 µM 0% | [15]; [17] 59% | [15]; at 50.0 µM 51.5% | [16]; at 1.2 µM 1% | [16]; at 3.7 µM 4%
